Only some compounds are listed: those with a hit (about 1.6% of all), similar ones and a draw of the others.
Phagocytosis inh: blocks phagocytosis by macrophages; J774A.1 macrophage IgG-bead phagocytosis, imaging; inhibition, % at 5 µM; hit rate 0.07% among 110,000;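 active = inhibition above the mean of the plate negative controls plus 5 SD, cut at about 13% in these data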;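 also: phagocytic index as fraction of beads internalized from green versus red external bead signal; plate controls were DMSO negative control for no effect and cytochalasin-D positive control for full effect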
VCAM1 TNFa inh: reduces TNF alpha induced VCAM1 expression in HUVEC; inhibition, % at 2 µM; hit rate 0.48% among 95,000; HUVEC TNFa-induced VCAM-1 immunofluorescence, high-content imaging;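 active = inhibition above the batch mean plus 3 SD, with images confirmed as a hit by eye, cut at about 37% in these data; inconclusive = inhibition above that limit but hit not confirmed in images; inactive = inhibition not above that limit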;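 also: 0% = TNF-stimulated DMSO wells and 100% = unstimulated control wells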
TNFa cytotox: toxic to HUVEC cells under TNF alpha stimulation; HUVEC TNFalpha-stimulated, Hoechst cell count, imaging; hit rate 0.17% among 93,000; cell count reduction, % at 2 µM;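 active = cell count reduction exceeding the screen mean by over 5 SD, scaled to untreated wells per plate, cut at about 78% in these data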;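 also: cells counted after 24 h of TNF alpha exposure following the 1 h pretreatment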
cytoskel mod: alters cytoskeleton assembly in HUVEC cells. hit rate 0.18% among 91,000. inhibition, % at 2 µM. HUVEC TNFa F-actin phalloidin imaging, high content. AID 836;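 active = inhibition above the batch mean plus 3 SD and confirmed as a hit by visual image inspection, cut at about 30% in these data, passing the limit was not always enough; inconclusive = above the inhibition threshold but rejected on visual inspection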
Insulin prom inh: TRM-6 insulin promoter activity inhibition. TRM-6 cells (human fetal islet line), insulin promoter-eGFP reporter, imaging; reporter expression induced with tamoxifen. inhibition, % at 2 µM. hit rate 0.9% among 130,000. AID 1273;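 active = inhibition above the mean plus 3 SD, with well images judged a real hit on visual review, cut at about 60% in these data, passing the limit was not always enough; inconclusive = inhibition over the cutoff but images rejected on review; inactive = inhibition not above the cutoff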
E-sel TNF inh: TNF alpha driven E-selectin expression inhibition; inhibition, % at 2 µM; HUVEC TNFa-induced E-selectin immunofluorescence, high content; AID 1246; hit rate 0.71% among 120,000;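 active = inhibition above the batch mean plus 3 SD, and confirmed as a hit on visual image review, cut at about 43% in these data; inconclusive = passes the inhibition cutoff but fails visual image review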;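 also: 0% = TNF-stimulated DMSO wells and 100% = unstimulated control wells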
The depositor's hits bear a star; ? = inconclusive; · = not tested or not shown; [ ] = another dose, or the depositor's remark.

SMILES | Phagocytosis inh | VCAM1 TNFa inh | TNFa cytotox | cytoskel mod | Insulin prom inh | E-sel TNF inh
Cc1ccc(NC(=O)c2oc3c(c2C)C(=O)CC(C)(C)C3)cc1 | 4.2 | 96.9* | -3.0 | -2.5 | 62.5 | -28.4
CCNc1nc(Oc2ccc(=O)[nH]n2)nc(N2CCOCC2)n1 | -1.2 | 1.8 | -7.4 | -5.2 | 75.0* | 21.6
Cc1ccc(S(=O)(=O)NCC(=O)N(CC(=O)NCC2CCCO2)Cc2ccco2)cc1 (centres undefined) | · | · | · | · | -25.9 | ·
CCCCOc1ccc(C(=O)C(CN2CCOCC2)c2ccccc2)cc1 (centres undefined) | · | 41.1 | -20.0 | 13.7 | 78.4* | 21.6
C=CCSc1nc(NC)c2sccc2n1 | · | -7.5 | 2.7 | 7.1 | 80.0* | -13.4
COc1cc(CC(=O)OCC(=O)Nc2sccc2C(N)=O)cc(OC)c1OC | · | · | · | · | 90.9* | ·
O=C(Nc1ccc(-c2nc3cccnc3s2)cc1)c1ccc(Br)o1 | -0.9 | 11.1 | -33.9 | -17.3 | · | 99.9*
O=C(O)CSc1ncn[nH]1 | -2.7 | 10.0 | -8.5 | -3.1 | 76.7* | ·
O=C(NCCN1CCOCC1)c1ccc(-c2ccccc2)cc1 | -2.9 | 2.5 | -22.4 | 3.8 | -4.5 | -27.3
COc1ccc(C(=O)C(CN2CCCC2)c2ccccc2)cc1 (centres undefined) | 0.4 | 83.8* | -4.5 | 6.9 | · | ·
O=C(COc1ccccc1[N+](=O)[O-])NNC(=O)Nc1cccc2ccccc12 | · | · | · | · | 50.0 | ·
COc1ccc(Br)cc1C(=O)O | -0.2 | · | · | · | 8.8 | 96.8*
CC(C)N(Cc1nc(-c2ccccc2)no1)C(=O)c1ccc2c(c1)OCO2 | -0.9 | 15.8 | 8.4 | -35.5 | -37.1 | 3.4
CCOC(=O)c1sc(-c2ccccc2)cc1NC(=O)Nc1ccc([N+](=O)[O-])cc1 | -0.3 | · | · | · | 14.3 | ·
CC(C)C(c1nnnn1Cc1ccc2c(c1)OCO2)N1CCN(c2ccccc2)CC1 (centres undefined) | -1.4 | 5.9 | -24.4 | -13.6 | · | -25.0
O=C(CN1CCN(S(=O)(=O)c2ccccc2)CC1)Nc1ccccc1C(=O)c1ccccc1 | -14.0 | · | · | · | -48.1 | ·
CCCn1c(SCC(=O)NCc2ccco2)nnc1C(C)C | -2.0 | 83.6* | 82.2* | 26.9 | · | -25.5
Cc1c(C(=O)Nc2ccccc2)oc2c1C(=O)CC(C)(C)C2 | 2.3 | -1.1 | 10.3 | -8.2 | 5.0 | 19.8
CCC(=O)N/C(N)=N/c1nc(C)c2cc(OC)ccc2n1 | 1.0 | 14.1 | -8.1 | -10.7 | 80.0* | -15.1
Cc1nn(C)c(C)c1NC(=O)c1ccnn1C | -0.6 | -20.8 | 11.6 | -13.9 | 72.2* | ·
O=C(CCc1cnccn1)NC1CCCc2c1cnn2-c1ccc(F)cc1F (centres undefined) | · | · | · | · | · | 4.2
O=C(/C=C/c1ccc2c(c1)OCO2)Nc1ccc(Cl)cn1 | · | · | · | · | 72.7* | ·
CCc1ccc(CC2S/C(=C(\C#N)C(C)=O)NC2=O)cc1 (centres undefined) | -0.8 | -6.3 | -11.3 | 14.8 | -16.3 | 50.1*
CN(CC(=O)Nc1ccc(N2CCOCC2)cc1)Cc1cc(=O)n2ccsc2n1 | · | · | · | · | 63.6 | -15.4
COc1ccccc1NC(=O)CSc1nnc(-c2ccc(NC(C)=O)cc2)n1C | 0.3 | -7.7 | -11.2 | -0.1 | 0.0 | 67.3*
SMILES | Phagocytosis inh | VCAM1 TNFa inh | TNFa cytotox | cytoskel mod | Insulin prom inh | E-sel TNF inh
CCCCCOC(=O)Cn1c(=O)oc2ccccc21 | -0.4 | · | · | · | 14.3 | -21.8
Cc1ccc(CSc2nnc3c(n2)OC2(Nc4ccccc4-3)C(=O)Nc3ccc(F)cc32)cc1 (centres undefined) | · | 27.6 | -10.4 | -2.5 | · | 6.2
COc1cccc2c1OC1(C)CC2/C(=C(\C)O)C(=O)N1 (centres undefined) | · | -23.6 | -0.5 | 18.6 | 90.9* | ·
CCOc1ccc(CCNC(=O)C2CCN(S(=O)(=O)N3CCC(C)CC3)CC2)cc1OCC | 0.1 | · | · | · | -94.4 | 3.1
CC(=O)Nc1ccc(NC(=O)Cc2ccc(S(=O)(=O)N3CCCCC3)s2)cc1 | -4.4 | · | · | · | 80.0* | -20.0
Cc1c(C(=O)Nc2ccccc2-c2ccccc2)cccc1[N+](=O)[O-] | -4.7 | -13.1 | -17.4 | -5.0 | 22.6 | 38.6
Cc1nc(CC(C)C)cc(C(=O)N2CCCC(CNS(=O)(=O)c3cccs3)C2)n1 (centres undefined) | · | · | · | · | -421.4 | ·
CCC1(CC)NC(=O)NC1=O | · | 1.3 | -11.2 | -5.8 | 90.9* | -12.7
CCc1ccc(N2C(=O)CC(NNc3nc4ccccc4s3)C2=O)cc1 (centres undefined) | -0.8 | · | · | · | · | ·
CCOC(=O)C1=C(CC)OC(N)=C(C#N)C1c1cc(OC)ccc1OC (centres undefined) | -0.8 | · | · | · | 0.0 | 94.5*
CCCCCn1c(CN2CCN(Cc3ccccc3)CC2)nc2c1c(=O)n(C)c(=O)n2C | · | 11.6 | -19.8 | -5.8 | -3.5 | 99.8*
CCN(CC(=O)Nc1cc(C)nn1-c1nc(C)cc(C)n1)Cc1ccccc1 | -0.9 | 6.6 | -17.3 | · | -12.3 | 42.7
COc1ccccc1NC(=O)/C=C\C(=O)O | · | · | · | · | 100.0* | -55.0
C=CCn1nnnc1-c1cc(Cl)cc(Cl)c1 | · | · | · | · | 53.9 | 35.1
O=C(O)CCCc1nc(-c2ccccc2)no1 | 0.0 | 16.5 | -11.5 | 13.9 | 32.4 | 13.6
COc1ccc(N2C(=O)CC(Sc3nnc(-c4ccccc4)o3)C2=O)cc1 (centres undefined) | -0.8 | · | · | · | 11.1 | -38.2
O=S(=O)(NCC1CCCO1)c1cnc(Cl)c(Br)c1 (centres undefined) | -2.6 | · | · | · | 33.3 | -6.2
CC1(C)CC(=O)C/C(=N\NC(=O)CCc2ccc(S(=O)(=O)N3CCOCC3)cc2)C1 | · | · | · | · | · | -25.1
CC(Sc1nc2ccccc2[nH]1)C(=O)O (centres undefined) | -0.5 | -10.5 | -17.5 | · | 50.0 | -6.0
Cc1ccc(S(=O)(=O)N(C)CC(=O)Nc2cccc(C)n2)cc1 | -1.5 | 30.0 | 15.2 | -13.1 | 78.7* | 4.3
NNC(=O)c1cc2cc3ccccc3nc2s1 | · | · | · | · | 13.3 | ·
Cc1cccc(NCC(=O)N/N=C/c2ccc(Br)cc2)c1 | · | · | · | · | 26.7 | 10.9
CSc1nc(N)c2c(C)c(C)sc2n1 | -4.4 | · | · | · | 53.9 | ·
Cn1c(Cc2ccccc2)nnc1SCc1ccc(C(=O)O)cc1 | -5.8 | · | · | · | 75.0* | 9.9
O=C(c1cccs1)N1CCC(c2ccccc2)C1 (centres undefined) | 1.1 | -1.9 | 0.8 | 12.4 | 78.8* | -8.7
SMILES | Phagocytosis inh | VCAM1 TNFa inh | TNFa cytotox | cytoskel mod | Insulin prom inh | E-sel TNF inh
C=CCn1c(-c2cccs2)nc2ccccc21 | -1.2 | -1.9 | 20.6 | -8.3 | 80.0* | 33.7
COc1ccc(CNC(=O)/C=C/c2ccco2)cc1OC | · | · | · | · | 71.4* | -2.2
Cc1c(C(=O)Nc2ccc(F)cc2)oc2ccc(S(=O)(=O)N3CC(C)CC(C)C3)cc12 (centres undefined) | · | -21.1 | -12.2 | -4.4 | 71.0* | 7.0
C=C1C(=O)[C@@]23[C@H](O)C[C@@H]4C(C)(C)CC[C@H](O)[C@@]4(C)[C@@H]2CC[C@@H]1[C@H]3O | · | · | · | · | -105.0 | 58.2*
CCCCn1c(CN2CCN(c3cccc(Cl)c3)CC2)nc2c1c(=O)n(C)c(=O)n2C | 5.5 | 25.3 | -32.2 | 12.9 | 0.0 | -10.6
CSc1nc(C)c(Cl)c(C)c1C#N | -3.2 | · | · | · | -22.2 | ·
CCc1ccc(-c2cn3c(n2)SCC3)cc1 | · | · | · | · | 83.3* | ·
